# The campaign covered roughly 24,000 compounds. About 40 (0.2%) were called active. This is one part of a sample in which actives are shown more often than they occur. A number with no mark means an inactive call.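 How the source made its calls: active means inhibition of disassembly above about 33% (limit read from the data); inconclusive means likely self-fluorescent, control bead median signal at least 40; inactive means the rest.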
# Test system: 26S proteasome (yeast, GFP-tagged, ATP-dependent disassembly)
# Assay: blockers of yeast 26S proteasome breakdown – biochemical, bead-based flow cytometry, GFP-tagged proteasome, primary screen (AID 751);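 further: plate controls were ATP control with full disassembly for no effect and ATP-gamma-S intact proteasomes for full effect; higher percent means more bead fluorescence retained so stronger block of disassembly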
# Conditions: anti-FLAG beads, active compounds read high, concentration not given here
row,Structure (SMILES),inhibition of disassembly [%]
1,CC(c1nnc(SCC(=O)Nc2sccc2C#N)n1-c1ccc(Cl)cc1)N(C)C (stereo not drawn),0.73
2,CC(C)C1N=C2c3ccccc3N=C(SCC(=O)c3ccc(O)c(O)c3)N2C1=O (stereo not drawn),-7.17
3,CCOc1ccc(C2C(C(=O)NC)=C(C)Nc3nc4ccccc4n32)cc1OC (stereo not drawn),-0.82
4,COc1ccc(CCNC(=O)CCCCn2c(=O)[nH]c3ccccc3c2=O)cc1OC,-2.22
5,O=C(CCCCn1c(=O)[nH]c2ccccc2c1=O)NCc1ccc2c(c1)OCO2,1.45
6,CCOC(=O)N1CCN(S(=O)(=O)c2cc(Br)cc3c2N(C(=O)C2CC2)CC3)CC1,3.18
7,Cc1ccc(C(c2sc3nc(C)nn3c2O)N2CCN(c3ccccc3)CC2)cc1 (stereo not drawn),-0.53
8,Cc1ccc(C(CC(=O)O)Nc2nc(N3CCCCC3)nc(N3CCCCC3)n2)cc1 (stereo not drawn),0.5
9,CCOC(=O)C1C(=O)C=C(c2ccc(OC)cc2)CC1c1ccco1 (stereo not drawn),-0.2
10,CCCCN(CC)C(=O)CN(C)S(=O)(=O)c1cccc2nsnc12,-0.83
11,Cc1nnc(NC(=O)CCC(=O)N2CCC(C)CC2)s1,-1.57
12,CCOc1ccc(CC(=O)Nc2ccc(S(=O)(=O)Nc3cc(C)on3)cc2)cc1OCC,1.32
13,CC1CCCN(C(=O)c2ccc3c(c2)C(=O)N(CCC2=CCCCC2)C3=O)C1 (stereo not drawn),-0.2
14,CCCCc1nc2c(=O)[nH]c3ccccc3c2o1,0.25
15,Cc1cccc(NC(=O)CSc2nc3c(c(=O)[nH]2)CCC3)c1C,0.47
16,CCN(CC)CCNC(=O)C1c2ccccc2C(=O)N(C)C1c1cn(C)c2ccccc12 (stereo not drawn),-2.19
17,Cn1c(C(=O)NCCN2CCc3ccccc3C2)cc2c(=O)[nH]c3ccccc3c21,-0.79
18,CC(C(=O)N1CCOCC1)N1c2cccc3cccc(c23)S1(=O)=O (stereo not drawn),-0.85
19,O=C(Nc1c2c(nn1-c1ccc(F)cc1)CS(=O)C2)C12CC3CC(CC(C3)C1)C2 (stereo not drawn),-2.52
20,Fc1ccc2nc(N3CCCCC3)sc2c1,0.07

row,Structure (SMILES),inhibition of disassembly [%]
1,CCS(=O)(=O)N1CCC(C(=O)N2CCN(c3ccccc3)CC2)CC1,0.05
2,O=C(CN1C(=O)C2C3C=CC(C3)C2C1=O)NCCc1ccccc1Cl (stereo not drawn),-3.34
3,O=C(CSc1nc2[nH]ncc2c(=O)n1-c1ccccc1)N1CCCc2ccccc21,3.12
4,CC(=O)C1C(c2cccc(Oc3ccccc3)c2)NC(=O)NC1(O)C(F)(F)F (stereo not drawn),3.33
5,COc1ccc(N2C(=O)C3CCCN3C2c2cccc(OC)c2)cc1 (stereo not drawn),0.89
6,Cc1nn(-c2ccccc2)c2[nH]c(C(F)(F)F)cc(=O)c12,0.28
7,COc1ccccc1CNC(=O)CCCn1c(=O)c2ccccc2n(CC(=O)NC2CCCC2)c1=O,-1.05
8,NS(=O)(=O)c1cc2c(cc1Cl)NC(C(Cl)Cl)NS2(=O)=O (stereo not drawn),-0.98
9,COc1cccc(Nc2nnc(SCC(=O)N3CC(C)OC(C)C3)s2)c1 (stereo not drawn),-3.96
10,COC(=O)c1oc2ccc(Br)cc2c1NC(C)=O,0.425
11,CCN(CC)C(=O)N1CCN(C(=O)c2ccc(C)cn2)CC1,0.26
12,Cc1ccc(-c2nc(CS(=O)CC(=O)N3CCN(c4ncccn4)CC3)c(C)o2)cc1 (stereo not drawn),4.64
13,Cc1noc(C)c1S(=O)(=O)Nc1ccc(C(=O)O)cc1,1.24
14,C#CC(C)(C)NC(=O)CSc1nc2c(c(=O)n(C)c(=O)n2C)n1CCCC,0.06
15,COCCNC(=S)c1ccc(OC)cc1,-2.83
16,Nc1ccc(-n2nncc2-c2ccco2)cc1,-0.06
17,N#CCCn1ncc2ccccc21,-0.94
18,CCn1cc(C(=O)N2CCN(C3CCCCC3)CC2)c2cc(OC)c(OC)cc2c1=O,-1.25
19,CCOC(=O)c1ccc(NC(=O)CS(=O)(=O)c2cn(CC)c3ccccc23)cc1,-1.63
20,COc1ccc(Cn2nnc3c(=O)[nH]c(C4CCN(C(=O)c5ccccc5Cl)CC4)nc32)cc1,-0.42

row,Structure (SMILES),inhibition of disassembly [%]
1,CCOC(=O)c1nnn(CC(=O)Nc2cccc(F)c2)c1C(=O)OCC,-0.09
2,Brc1cnc(N2CCCC2)nc1N1CCCCC1,-0.98
3,CCn1cc(C(=O)NC2CCCCCC2)c(=O)c2cc(S(=O)(=O)N3CCCCC3)ccc21,-0.53
4,Cc1cccc(NC(=O)CSc2nnc(NC(=O)CN3CCOCC3)s2)c1,0.22
5,CCOC(=O)C1CCN(C(=O)Cc2c(C(=O)O)[nH]c3ccccc23)CC1,1.78
6,O=C(Cn1nnc(-c2ccc(CN3CCOCC3)cc2)n1)NC1CCCCC1,0.56
7,O=C(CCN1C(=O)c2ccncc2C1=O)Nc1ccc2c(c1)OCCO2,-0.98
8,O=C1c2ccncc2C(=O)N1C1CCCCC1,-0.82
9,Cc1nnc(SCC(=O)N(C(C)C)C(C)C)nc1C,0.76
10,Cc1cc(Nc2ccc(Br)cc2F)n2ncnc2n1,-4.6
11,O=C(CCCN1C(=O)C2C3C=CC(C3)C2C1=O)N1CCN(c2ccccc2)CC1 (stereo not drawn),-1.14
12,O=C(CN1CCN(C(=O)c2cccc(F)c2)CC1)Nc1ccccc1F,2.43
13,Cc1ccc(C2CC(=O)NC(SCC(=O)OCc3ccccc3)=C2C#N)o1 (stereo not drawn),-1.12
14,CCOc1ccccc1NC(=O)C1CCC(CNc2c(N3CCOCC3)c(=O)c2=O)CC1 (stereo not drawn),0.11
15,Cc1ccc(N(C(=O)CC2NC(=O)NC2=O)C2(C(=O)NC3CCCC3)CCCCC2)cc1 (stereo not drawn),-0.11
16,Cc1nc2ccc(S(=O)(=O)NC(C(=O)N3CCCCCC3)C(C)C)cc2s1 (stereo not drawn),0
17,O=C(NCc1cccs1)c1ccc2c(c1)ncn2C1CCCC1,0.01
18,O=C(CN1CCN(c2ccccc2F)CC1)c1ccc2c(c1)OCO2,-0.87

# Reference: PubChem BioAssay AID751 (NMMLSC, 2007)
